From PubChem BioAssay AID1239 (SRMLSC, 2008)
Hit rate of the full screen: of about 190,000 compounds, about 3,100 (1.6%) were called active. Many of the other results were omitted from the sample, so actives are more common in it than they were. Values without a mark were called inactive. Cut-off read from the data, not from the text of the source: active = fold change above about 3.3; inconclusive = no clear call, values can overlap the other calls; inactive = below that.

Experiment: activators of NF-kB expression in neurons, primary screen, cell-based, HTS (AID 1239)
Conditions: human neuronal cells, NF-kB reporter expression; at 12.5 µM; stronger effect = higher value

Structure (SMILES) | fold change
O=C(CSc1cccc[n+]1[O-])c1ccc(Cl)cc1 | 1.21
CC(=O)Nc1ccn(Cc2c(F)cccc2Cl)n1 | 1.2
Cc1ccc(S(=O)(=O)N(CC(=O)NN=C2CCN(C)CC2)c2ccc(F)cc2)cc1 | 0.83
CN(c1nc2ccccc2n2c(-c3ccco3)nnc12)S(=O)(=O)c1ccccc1 | 0.98
Fc1ccc2nc(Nc3nc4c(s3)CCCC4)sc2c1 | 3.04
CCN(CC)C(=O)c1sc2nc(-c3ccccc3)ccc2c1N | 7.06 (active)
Cc1ccc(-c2cn(S(=O)(=O)c3cccc([N+](=O)[O-])c3)nc2N)cc1 | 1.2
CCc1nnc(NS(=O)(=O)c2ccc(NC(=S)NC(=O)c3cccs3)cc2)s1 | 1.46
COc1cccc2sc(NNC(=O)c3nc4ccccc4s3)nc12 | 1.13
COc1ccc(NC(C)=O)cc1NC(=O)CN1CCN(c2ccccn2)CC1 | 1.04
Cc1ccccc1N1C(=O)C(Oc2ccc(Cl)cc2)C1CNCC1CCCO1 (configuration not stated) | 1.25
CCn1nc(C)c(CN2CCN(Cc3ccc(OC)c(C)c3C)C(CCO)C2)c1C (configuration not stated) | 1.19
O=C(N/N=C/c1cc2c(cc1Br)OCO2)C1COc2ccccc2O1 (configuration not stated) | 1.55
CCN(C(=O)c1ccc(Br)cc1)c1ccccc1 | 1.19
CC(C)CCN1CCN(Cc2ccc(C(F)(F)F)cc2)CC1CCO (configuration not stated) | 0.9
Cc1cccc(C)c1Nc1nnc(SCC(=O)Nc2sccc2C#N)s1 | 1.08
COC(=O)CSc1nc(C)c2ccc(OC)cc2n1 | 1.13
COc1ccc(C(=O)NC2CCN(C(=S)NCCc3ccccc3)CC2)cc1 | 0.91
Cc1cccc(NC(=O)/C=C/c2ccc3c(c2)OCO3)n1 | 8.04 (active)
Cc1cc(C)c2nc(NC(=O)C3CCCO3)sc2c1 (configuration not stated) | 6.22 (active)
CCOC(=O)CSc1nnc(-c2ccncc2)o1 | 1.05
O=[N+]([O-])c1cc(Br)c(O)c(/C=N/Nc2nc3ccccc3s2)c1 | 0.65
Nc1[nH]c(=S)nc2nc(-c3ccccc3)c(-c3ccccc3)nc12 | 1.13
Cc1ccc(OCC(=O)NC(C)c2ccccc2)c([N+](=O)[O-])n1 (configuration not stated) | 1.1
O=C(O)c1ccc(NC(=O)C2CCCCC2)cc1 | 1.04
CCOc1nc(-c2ccc(OC)cc2)ccc1-c1noc(-c2cc(OC)c(OC)c(OC)c2)n1 | 1.01

Structure (SMILES) | fold change
CCC(C)(C)c1ccc(OCC(=O)N(C)C)c(C(C)(C)CC)c1 | 0.82
COc1ccc(S(=O)(=O)N2CCCCCC2)cc1C(=O)OCC(=O)Nc1cc(C)on1 | 0.91
Cc1csc(SCC(=O)Nc2sccc2C#N)n1 | 5.12 (active)
O=C(NCCOc1ccccc1)c1ccccc1 | 4.39 (active)
Nc1ccc(-c2nnc(-c3ccc(-c4ccccc4)cc3)o2)cc1 | 1.31
NC(=O)COC(=O)/C=C/c1ccc2ccccc2n1 | 0.97
O=C(Nc1cccc(-c2nc3ncccc3o2)c1)c1ccco1 | 0.74
CC(C)n1c(=O)[nH]c2cc(C(=O)Nc3ccccc3)ccc21 | 1.9
Cc1ccc(Nc2nc(-c3ccc(O)cc3O)cs2)nc1 | 5.35 (active)
O=C(O)CSc1nnc(-c2ccc3c(c2)OCO3)n1-c1ccccc1 | 1.41
Cc1ccc(-n2c(C)cc(C(=O)CN3C(=O)C(=O)N(C4CCCC4)C3=O)c2C)cc1 | 0.71
O=C(CSc1nc2ccc(Nc3nc(N4CCOCC4)nc(N4CCOCC4)n3)cc2s1)NCc1ccco1 | 1.02
COc1ccc(-c2nc(-c3ccccc3)no2)c(OC)c1 | 1.5
CCn1nnnc1SCC(=O)c1ccc(C)cc1C | 3.65 (active)
CN(C)c1ccnc(Nc2ccc(F)cc2)c1C#N | 1.02
COc1ccccc1N1CCN(/N=C\C(Br)=C\c2ccccc2)CC1 | 1.33
O=C(c1ccc(N2CCOCC2)c([N+](=O)[O-])c1)N1CCN(S(=O)(=O)c2cccs2)CC1 | 1.15
CCN1CCN(Cc2nc3c(c(=O)n(C)c(=O)n3C)n2CC(=O)c2ccccc2)CC1 | 2.25
CN(C)CCOc1cccc(Br)c1 | 1.12
O=C(CN1C(=O)/C(=C/c2ccccc2F)Sc2ccccc21)NCc1cccnc1 | 0.69
Cc1cs/c(=N\N=C\c2ccc(O)cc2)n1Cc1ccco1 | 4.11 (active)
COC(=O)c1sccc1NC(=O)c1csc2c1CCCC2 | 1.41
CC(=O)Nc1ccc(NC(=O)CN2CCCC(C)C2)c(Cl)c1 (configuration not stated) | 4.21 (active)
COc1cccc(-c2nc3cc(C)ccc3o2)c1 | 6.47 (active)
O=C(Cc1c[nH]c2ccccc12)OCCOC(=O)Cc1c[nH]c2ccccc12 | 1.43
COc1ccc(/C=N/NC(=O)Nc2ccc3nsnc3c2)c(OC)c1 | 1.11

Structure (SMILES) | fold change
CC(C(=O)O)n1cnc2sc3c(c2c1=O)CCCC3 (configuration not stated) | 1.12
O=C(O)Cc1sc(-c2ccccc2)nc1-c1cccs1 | 1.28
COc1ccc(-c2noc(-c3cccc(OC)c3OC)n2)cc1OC | 3.86 (active)
CC1CCN(S(=O)(=O)c2ccc3ncn(CC(=O)N(C)C4CCCCC4)c(=O)c3c2)CC1 | 0.79
O=C(CN1CCCCC1)Nc1ccccc1Cl | 1.2
CC(=O)Nc1cccc(-c2cnc3ccccc3n2)c1 | 2.74
C/[N+]([O-])=C\c1ccc([N+](=O)[O-])o1 | 0.83
Cc1ccc(C(=O)Nc2cccc3ncccc23)cc1[N+](=O)[O-] | 1.38
O=[N+]([O-])c1cccc(/C([O-])=C(/C(=S)Nc2ccccc2F)[n+]2ccccc2)c1 | 1.02
CC(C(=O)NCC1CCCCC1)N(C)Cc1cccc(Cl)c1 (configuration not stated) | 1.18
COc1ccccc1N1CCN(C(=O)c2cc(-c3ccc(Br)cc3)on2)CC1 | 1.31
CCN(CC(=O)NCCc1ccccc1)S(=O)(=O)c1ccccc1 | 1.36
CSCCC(Nc1nc2ccccc2s1)C(=O)O (configuration not stated) | 1.16
Cc1cc(C)c2nc(NC(=O)c3ccc4c(c3)OCO4)sc2c1 | 1.11
CC(=O)Nc1cccc(C(=O)Nc2nc(C)cs2)c1 | 1.22
CCCCCC(=O)Nc1ccc2oc(-c3ccncc3)nc2c1 | 0.96
C=CCNC(=O)CC12CC3CC(C1)CC(CC(=O)NCC=C)(C3)C2 | 1.38
O=C(OCc1ccc(Br)cc1)c1cccc(-c2nnc(-c3ccccc3)o2)c1 | 1.7
COc1ccccc1N(C)S(=O)(=O)c1ccc(Cl)c(C(=O)N2CCC(C(N)=O)CC2)c1 | 1.12
Cn1cc(CCC(=O)N2CCCC(C(=O)c3ccc(C(C)(C)C)cc3)C2)cn1 (configuration not stated) | 0.83
CN(C)c1ccc(C=C2C(=O)OC3(CCCC3)OC2=O)cc1 | 1.03
CN(C)c1ccnc2sc3c(=O)n(Cc4ccccc4)cnc3c12 | 0.86
Cc1ccc(C(=O)NNC(=O)c2cccs2)cc1 | 1.67
Cc1cc(N)n2nc(-c3ccc(C(C)(C)C)cc3)cc2n1 | 5.07 (active)
CCCOc1ccc(C(=O)NCCc2ccccc2)cc1 | 6.46 (active)
CC(C)C(=O)Nc1cccc(NC(=O)c2ccc([N+](=O)[O-])cc2Cl)c1 | 1.13

Structure (SMILES) | fold change
c1cnc(Nc2nc(-c3ccc4ccccc4c3)cs2)nc1 | 2.23
O=C(CSc1nc2ccccc2[nH]1)c1cccs1 | 3.8 (active)
CN1CCN(c2ccc(NC(=O)c3ccc4c(c3)OCCO4)cc2Cl)CC1 | 3.36 (active)
CC(=O)C1(C)N(O)C(C)(C)C(c2cccs2)=[N+]1[O-] (configuration not stated) | 0.95
C1=C(CCNc2ncnc3c2cnn3-c2ccccc2)CCCC1 | 4.63 (active)
COCCNC(=O)/C(C#N)=C/c1nc(N(C)C)n(-c2ccc(F)cc2)c1Cl | 1.11
CN1CCN(NC(=O)c2ccc(S(=O)(=O)N3CCCCCC3)cc2)CC1 | 0.97
CCOc1cc(NC(=O)CCl)c(OCC)cc1NC(C)=O | 2.72
OCCNc1nc2ccccc2[nH]1 | 1.02
CN1CCCC(OC(=O)COc2ccc(Br)cc2)C1 (configuration not stated) | 1.11
CC(C)N1CCC(NC(=O)Nc2ccccc2)CC1 | 1.04
O=C(Nc1ccc2sc3ccccc3c(=O)c2c1)c1ccccc1Cl | 6.23 (active)
O=C(Nc1ccccc1)Nc1nc2ccccc2s1 | 8.18 (active)
CCOC(=O)c1c(NC(=O)C2CC=CCC2C(=O)O)sc(C)c1CC (configuration not stated) | 0.88
COc1cc(NC(=O)c2cccs2)ccc1NC(=O)c1ccccc1Cl | 0.87
Cc1ncc(CC(=O)n2cc(C(=O)c3cc(Cl)ccc3O)cn2)s1 | 0.9
CCOc1cccc(/C=N/N2C(=O)CSC2=S)c1O | 1.38
O=C(c1ccc(F)cc1)N1CCCC(c2nc(-c3cccs3)no2)C1 (configuration not stated) | 0.86
CC(=O)Nc1ccc(CN2CCN(Cc3ccc(F)c(F)c3)C(CCO)C2)cc1 (configuration not stated) | 1.18
CCN(CC)CCNS(=O)(=O)c1ccc(/C=C/C(=O)O)cc1 | 1.3
CCOc1ccc(-c2nnc(-c3ccco3)o2)cc1 | 2.85
O=C(Nc1nc(-c2cccnc2)cs1)c1ccccc1F | 1.73
O=C1Nc2ccccc2C12Nc1ccccc1S2 (configuration not stated) | 1.44
O=C(O)c1ccc(N/N=C/c2cn(-c3ccccc3)nc2-c2cccs2)cc1 | 6.86 (active)
